Reference: PubChem BioAssay (NCATS)
Records with an inconclusive call do not appear. Active and inactive are the calls of the source. Calls come from the whole dose curve; as a rule, active = well fitted curve in the direction sought with a large enough effect; inconclusive = small, poorly fitted or top-dose-only effect, or another doubt; inactive = no such curve, though single readings can be large; an effect the other way counts as inactive or inconclusive. Where a SMILES comes first, the peptide text is derived from it. The star is where a group is joined. AMC = Cc1cc(=O)oc2cc(N*)ccc12; Cbz = O=C(OCc1ccccc1)*

What was measured:
CRL-7250 = normal cell line; assay: Cytotoxic Profiling of Annotated Libraries Using Quantitative High-Throughput Screening (AID 1296008); details: Five cell lines viability, CellTiter-Glo ATP luminescence, 48-72 h; max response: hits give low values; note: nearly all actives have a fitted effect of over 60% in size; for max response: % is set by controls: 0 for no effect and ±100 for the full control effect
In short: (§1)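 Compounds were pin-transferred onto cells and incubated 48 or 72 hr at 37 degree Celsius, 95% humidity. CellTiter-Glo was added, plates sat 10 min at room temperature, then ATP-coupled luminescence was imaged as the viability read-out.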

HEK293 = assay: as above; details: Five cell lines viability, CellTiter-Glo ATP luminescence, 48-72 h; max response: hits give low values
In short: as §1

HaCat [1] = assay: as above; details: Five cell lines viability, CellTiter-Glo ATP luminescence, 48-72 h; max response: hits give low values
In short: as §1

KB-3-1 = assay: as above; details: Five cell lines viability, CellTiter-Glo ATP luminescence, 48-72 h; max response: hits give low values
In short: as §1

NIH3T3 = assay: as above; details: Five cell lines viability, CellTiter-Glo ATP luminescence, 48-72 h; max response: hits give low values
In short: as §1

HACAT [2] = assay: qHTS assay to identify novel small-molecules to repurpose for Merkel cell carcinoma treatment (AID 1296009); details: MCC and control cell lines, CellTiter-Glo viability, 72 h; at 44.8 µM (top of the series) unless noted; note: nearly all actives have a fitted effect of over 60% in size
In short: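 Luminescence from CellTiter-Glo, read 10 min after addition at room temperature, reported viability following a 72 hr, 37 degree celsius treatment with NPC or MIPE compounds in titration; values normalized to plate controls.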

C33A = assay: Primary qHTS to identify gynecologic anti-cancer compounds using libraries of approved drugs and bioactive compounds (AID 1345084); details: Gynecologic cancer cell panel viability, ATPlite luminescence, 48 h; series mostly up to 57.5 µM; note: % is set by controls: 0 for no effect and ±100 for the full control effect; nearly all actives have a fitted effect of over 55% in size
In short: (§2)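 Cells, 1,000 per well, were allowed to settle for 16 h at 37 C before compound addition. Five concentrations were tested for 48 h, and viability was read by ATPlite luminescence after 15 min at room temperature.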

CAOV3 = assay: as above; details: Gynecologic cancer cell panel viability, ATPlite luminescence, 48 h; series mostly up to 57.5 µM
In short: as §2

CASKI = assay: as above; details: Gynecologic cancer cell panel viability, ATPlite luminescence, 48 h; series mostly up to 57.5 µM
In short: as §2

Es-2 = assay: as above; details: Gynecologic cancer cell panel viability, ATPlite luminescence, 48 h; series mostly up to 57.5 µM
In short: as §2

HeLa = assay: as above; details: Gynecologic cancer cell panel viability, ATPlite luminescence, 48 h; series mostly up to 57.5 µM
In short: as §2

Hek293T = assay: as above; details: Gynecologic cancer cell panel viability, ATPlite luminescence, 48 h, control line for the selectivity index; series mostly up to 57.5 µM
In short: as §2

JEG-3 = assay: as above; details: Gynecologic cancer cell panel viability, ATPlite luminescence, 48 h; series mostly up to 57.5 µM
In short: as §2

OV90 = assay: as above; details: Gynecologic cancer cell panel viability, ATPlite luminescence, 48 h; series mostly up to 57.5 µM
In short: as §2

Cc1occc(=O)c1O[C@@H]1O[C@H](CO[C@@H]2OC[C@](O)(CO)[C@H]2O)[C@@H](O)[C@H](O)[C@H]1O
inactive: outcome (CRL-7250) | max response (HEK293) 0.165% | outcome (HaCat [1]) | outcome (KB-3-1) | max response (NIH3T3) 1.4% | outcome (HACAT [2]) inactive [at 17.4 µM] | Potency (C33A) | Potency (CAOV3) | outcome (CASKI) | Potency (Es-2) | Potency (HeLa) | Potency (Hek293T) | Potency (JEG-3) | Potency (OV90)

C/C=C(/C)C(=O)O[C@H]1C[C@]2(C)O[C@@H]2[C@@H](OC(C)=O)[C@@]2(C)CC[C@@](O)(C(C)C)[C@H]12
inactive: outcome (CRL-7250) | max response (HEK293) -3.47% | outcome (HaCat [1]) | max response (KB-3-1) -1.06% | max response (NIH3T3) -1.87% | outcome (HACAT [2]) | Potency (C33A) | Potency (CAOV3) | outcome (CASKI) | Potency (Es-2) | Potency (HeLa) | Potency (Hek293T) | Potency (JEG-3) | Potency (OV90)

CCC[C@H](N[C@@H](C)C(=O)N1[C@H](C(=O)O)C[C@@H]2CCCC[C@@H]21)C(=O)O
inactive: max response (CRL-7250) -2.24% | max response (HEK293) 3.79% | outcome (HaCat [1]) | max response (KB-3-1) -5.15% | max response (NIH3T3) -10.2% | outcome (HACAT [2]) | Potency (C33A) | Potency (CAOV3) | outcome (CASKI) | Potency (Es-2) | Potency (HeLa) | Potency (Hek293T) | Potency (JEG-3) | Potency (OV90)

Cc1cc(=O)oc2cc(NC(=O)[C@H](CCC(=O)O)NC(=O)[C@H](CC(C)C)NC(=O)[C@H](CC(C)C)NC(=O)OCc3ccccc3)ccc12 (Cbz-Leu-Leu-Glu-{AMC})
inactive: max response (CRL-7250) -3.16% | max response (HEK293) -3.22% | outcome (HaCat [1]) | max response (KB-3-1) 3.3% | max response (NIH3T3) -20.3% | outcome (HACAT [2]) | Potency (C33A) | Potency (CAOV3) | outcome (CASKI) | Potency (Es-2) | Potency (HeLa) | Potency (Hek293T) | Potency (JEG-3) | Potency (OV90)

COc1cc(O[C@@H]2O[C@H](CO[C@H]3OC[C@](O)(CO)[C@H]3O)[C@@H](O)[C@H](O)[C@H]2O)cc(OC)c1O
inactive: max response (CRL-7250) -3.27% | max response (HEK293) 0.643% | outcome (HaCat [1]) | outcome (KB-3-1) | max response (NIH3T3) -4.07% | outcome (HACAT [2]) inactive [at 17.4 µM] | Potency (C33A) | Potency (CAOV3) | outcome (CASKI) | Potency (Es-2) | Potency (HeLa) | Potency (Hek293T) | Potency (JEG-3) | Potency (OV90)

C=C1CC[C@@H]2[C@@](C)(CO[C@@H]3O[C@H](CO)[C@@H](O)[C@H](O)[C@H]3O)[C@H](O)CC[C@@]2(C)[C@@H]1CC/C(C)=C/CO[C@@H]1O[C@H](CO)[C@@H](O)[C@H](O)[C@H]1O
inactive: outcome (CRL-7250) | max response (HEK293) -9.45% | outcome (HaCat [1]) | max response (KB-3-1) -3.96% | max response (NIH3T3) -12.7% | outcome (HACAT [2]) inactive [at 17.4 µM] | Potency (C33A) | Potency (CAOV3) | outcome (CASKI) | Potency (Es-2) | Potency (HeLa) | Potency (Hek293T) | Potency (JEG-3) | Potency (OV90)

C=CC1(C)CC2CCC3C(C)(C(=O)O)CCCC3(C)C2=CC1=O (stereo not drawn)
inactive: outcome (CRL-7250) | max response (HEK293) -0.432% | outcome (HaCat [1]) | outcome (KB-3-1) | max response (NIH3T3) -4.63% | outcome (HACAT [2]) | Potency (C33A) | Potency (CAOV3) | outcome (CASKI) | Potency (Es-2) | Potency (HeLa) | Potency (Hek293T) | Potency (JEG-3) | Potency (OV90)

O=C(c1c2ccccc2cc2ccccc12)N1CCC(N2CCC[C@@H](C(=O)N3CCOCC3)C2)CC1
inactive: max response (CRL-7250) 2.01% | max response (HEK293) -10.6% | outcome (HaCat [1]) | outcome (KB-3-1) | max response (NIH3T3) -3.13% | outcome (HACAT [2]) | Potency (C33A) | Potency (CAOV3) | outcome (CASKI) | Potency (Es-2) | Potency (HeLa) | Potency (Hek293T) | Potency (JEG-3) | Potency (OV90)

COC(=O)[C@H](Cc1cccc(C(=N)N)c1)[C@@H](C)NC(=O)c1ccc(-c2cc[n+]([O-])cc2)cc1
inactive: max response (CRL-7250) -2.22% | max response (HEK293) 3.53% | outcome (HaCat [1]) | outcome (KB-3-1) | max response (NIH3T3) 0.404% | outcome (HACAT [2]) | Potency (C33A) | Potency (CAOV3) | outcome (CASKI) | Potency (Es-2) | Potency (HeLa) | Potency (Hek293T) | Potency (JEG-3) | Potency (OV90)

COC(=O)C1=CO[C@@H](O[C@@H]2O[C@H](CO)[C@@H](O)[C@H](O)[C@H]2O)[C@@H]2C(CO)=CC[C@H]12
inactive: max response (CRL-7250) 3.17% | max response (HEK293) -17.4% | outcome (HaCat [1]) | outcome (KB-3-1) | max response (NIH3T3) -0.343% | outcome (HACAT [2]) | Potency (C33A) | Potency (CAOV3) | outcome (CASKI) | Potency (Es-2) | Potency (HeLa) | Potency (Hek293T) | Potency (JEG-3) | Potency (OV90)

COc1ccc(C2COc3cc(O)ccc3C2)c(O)c1OC (stereo not drawn)
inactive: outcome (CRL-7250) | max response (HEK293) -9.14% | outcome (HaCat [1]) | max response (KB-3-1) 1.88% | max response (NIH3T3) -7.34% | outcome (HACAT [2]) | Potency (C33A) | Potency (CAOV3) | outcome (CASKI) | Potency (Es-2) | Potency (HeLa) | Potency (Hek293T) | Potency (JEG-3) | Potency (OV90)

CC1(C(=O)O)CC[C@]2(C(=O)OC3OC(CO)C(O)C(O)C3O)CC[C@]3(C)C(=CCC4[C@@]5(C)CC[C@H](OC6OCC(O)C(O)C6OC6OC(CO)C(O)C(O)C6O)C(C)(C)C5CC[C@]43C)C2C1 (stereo partly drawn)
inactive: max response (CRL-7250) 0.0336% | max response (HEK293) -7.14% | outcome (HaCat [1]) | outcome (KB-3-1) | max response (NIH3T3) 0.38% | outcome (HACAT [2]) inactive [at 9.27 µM] | activity change, negative = cytotoxicity (C33A) -1.33% [at 11.6 µM] | activity change, negative = cytotoxicity (CAOV3) -1.35% [at 11.6 µM] | activity change, negative = cytotoxicity (CASKI) -6.1% [at 11.6 µM] | activity change, negative = cytotoxicity (Es-2) 1.53% [at 11.6 µM] | activity change, negative = cytotoxicity (HeLa) 6.18% [at 11.6 µM] | activity change, negative = cytotoxicity (Hek293T) -2.26% [at 11.6 µM] | activity change, negative = cytotoxicity (JEG-3) -0.785% [at 11.6 µM] | activity change, negative = cytotoxicity (OV90) -0.207% [at 11.6 µM]
